# This is a sample that favours compounds with a hit; in the whole collection about 9.8% have one here.
# CBFb RUNX1 block: inhibitors of human CBF-beta and RUNX1 interaction. AID 1477. AlphaScreen CBFb-His/RUNX1-biotin binding, biochemical. 230,000 tested, under 10 active. Potency, µM (doses to about 59.8 µM), for inactives: at the highest dose activity, negative = inhibition, hits mostly inhibitors; note: % of control where 0% means no effect
# Target sequence (Q01196 whole entry, looked up): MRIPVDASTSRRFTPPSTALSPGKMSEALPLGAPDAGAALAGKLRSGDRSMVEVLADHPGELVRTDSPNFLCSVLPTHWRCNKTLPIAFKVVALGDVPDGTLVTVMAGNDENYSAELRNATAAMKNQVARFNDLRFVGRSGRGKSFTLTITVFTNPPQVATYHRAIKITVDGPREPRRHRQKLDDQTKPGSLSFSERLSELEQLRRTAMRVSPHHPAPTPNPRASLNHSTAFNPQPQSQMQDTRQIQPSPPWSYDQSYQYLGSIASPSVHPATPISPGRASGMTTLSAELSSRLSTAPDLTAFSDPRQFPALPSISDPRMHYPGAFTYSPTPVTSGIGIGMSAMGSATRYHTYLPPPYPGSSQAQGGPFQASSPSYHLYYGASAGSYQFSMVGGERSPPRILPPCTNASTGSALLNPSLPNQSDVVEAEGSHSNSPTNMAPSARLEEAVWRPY
# Target sequence (Q13951 whole entry, looked up): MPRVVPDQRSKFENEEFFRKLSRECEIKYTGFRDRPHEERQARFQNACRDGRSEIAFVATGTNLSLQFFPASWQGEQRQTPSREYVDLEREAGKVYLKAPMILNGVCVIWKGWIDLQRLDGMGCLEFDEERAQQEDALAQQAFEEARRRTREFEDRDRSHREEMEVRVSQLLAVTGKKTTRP
#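 CBF-beta (His) and RUNX1 (biotin), 30 nM each; 20 min preassociation; + compound, 15 min; + beads 50 ng each (Ni, streptavidin), 90 min; RT; AlphaScreen read.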
# ALDH1A1 inh: inhibitors of human aldehyde dehydrogenase 1A1 | P00352 | Purified ALDH1A1, NADH fluorescence, propionaldehyde substrate | Potency, µM (series often up to 75.3 µM), without a hit: top-dose activity, negative = inhibition, actives largely listed as inhibitors | 220,000 compounds, 7.3% hits; active = well fitted inhibition curve with a large enough effect, not every such curve was filed as active; inconclusive = small, poorly fitted or top-dose-only effect, or another doubt; inactive = no such curve, though single readings can be large or run the other way;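 note: potency is the fitted concentration of half-maximal effect; plate controls were no enzyme wells and a reference inhibitor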
# JMJD2E inh: blocks human JMJD2E demethylase activity. B2RXH2. JMJD2E catalytic domain, FDH-coupled NADH fluorescence (FDH is formaldehyde dehydrogenase). Potency, µM (highest dose often 57.1 µM), for inactives: at the top dose activity change, negative = inhibition, most hits filed as inhibitors. 230,000 compounds, 1.6% hits. AID 2147; active = well fitted inhibition curve with a large enough effect, not every such curve was filed as active; inconclusive = small, poorly fitted or top-dose-only effect, or another doubt; inactive = no such curve, though single readings can be large or run the other way;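 note: potency is the fitted concentration of half-maximal effect; 0% = wells with enzyme and -100% = buffer wells without enzyme; nearly all actives have a fitted effect of over 50% in size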
# HTT aggregate: mutant huntingtin aggregation inhibition; Potency, µM (titrated, usually from 46.1 µM), for the others: top-dose activity change, negative = inhibition, usual class: inhibitors; PC12 HttQ103-GFP aggregates, Acumen cytometry, 40 h; AID 1688; 220,000 compounds, 1.1% hits; note: potency is the fitted concentration of half-maximal effect; % is set by controls: 0 for no effect and ±100 for the full control effect; nearly all actives have a fitted effect of over 60% in size
#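 Read-out: GFP aggregate count by laser scanning cytometer (488 nm excitation, 500-530 nm emission, 1–25 µm objects >6 SD above background). Cells: PC12, inducible HTTex1-Q103-GFP, 100 nM tebufenozide; compounds titrated.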
# HPGD inh: HPGD (human) dehydrogenase inhibition | P15428 | Potency, µM, for inactives: top-dose activity change, negative = inhibition, actives largely listed as inhibitors | purified HPGD, NADH fluorescence kinetic, PGE2 substrate | AID 894 | 150,000 compounds, 4.3% hits; active = well fitted inhibition curve with a large enough effect, not every such curve was filed as active; inconclusive = small, poorly fitted or top-dose-only effect, or another doubt; inactive = no such curve, though single readings can be large or run the other way; note: potency is the fitted concentration of half-maximal effect; % is set by controls: 0 for no effect and ±100 for the full control effect
#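 NADH formation kinetics: reaction with 30 uM PGE2 and 1 mM NAD+ (final), 20 nM enzyme, Tris-HCl pH 8 with Tween 20, after 15 min compound preincubation at room temperature. Fluorescence change, last versus first of five reads.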
# HTT ATP protect: Huntington cell model cytoprotection by ATP luminescence. AID 1471. Potency, µM (doses to about 56.4 µM), inactives show cytoprotection (ATP increase), actives largely listed as activators. PC12 HTT-Q103 induced, cytoprotection, ATP luminescence, 40 h. 230,000 compounds, 0.14% hits; note: potency is the fitted concentration of half-maximal effect; % of control where 0% means no effect; nearly all actives have a fitted effect of over 45% in size
#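 PC12 cells stably carrying ecdysone-inducible Htt exon 1 (Q103)–GFP were induced with 100 nM tebufenozide (final) alongside library compounds in a dose series. Cytoprotection was scored as retained ATP by ATPlite luminescence.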
# * = called active by the depositor; ? = inconclusive; / = no result given; [ ] = remark or other dose. Unless noted, calls come from the whole dose curve; as a rule, active = well fitted curve in the direction sought with a large enough effect; inconclusive = small, poorly fitted or top-dose-only effect, or another doubt; inactive = no such curve, though single readings can be large; an effect the other way counts as inactive or inconclusive.
SMILES,CBFb RUNX1 block,ALDH1A1 inh,JMJD2E inh,HTT aggregate,HPGD inh,HTT ATP protect
CC(=O)CC(C)(C)S(=O)(=O)c1ccc(Oc2ccc(S(=O)(=O)C(C)(C)CC(C)=O)cc2)cc1,-7%,8.9µM*,2%,-12%,0%,-4%[10 µM]
O=c1c2ccccc2c(C=Nc2ccc(O)cc2)c(O)n1-c1nccs1,-4%,/,-6%,5%[9.22 µM],/,9%[10 µM]
Cc1cc(N)n(Cc2cccs2)n1,4%,-3%,8%,-25%[9.22 µM],/,-42%[10 µM]
N#Cc1c(NC(=S)NC(=O)Cc2cccs2)sc2c1CCCCC2,-7%,4µM*,-3%,1%,-27%,-47%
O=[N+]([O-])c1c(NCCCO)cc(Sc2ccc(Cl)cc2)c2nonc12,3%,4.5µM*,-3%,?,-29%,-5%[10 µM]
CCCNC(=O)c1cc(-c2ccc(OC)cc2)n(CCCOC)c1C,?,?,-11%,-12%,8.9µM*,-14%[10 µM]
Cc1ccccc1N1C(=O)CC(N2CCC(C(N)=O)CC2)C1=O (stereo unspecified),4%,?,2%,-12%,7%,-9%
O=C(N/N=C/C=C/c1ccco1)c1ccncc1,-6%,/,?,-1%[9.22 µM],/,30%[10 µM]
CCOc1ccccc1NC(=O)Nc1ccon1,11%,/,5%,-1%[9.22 µM],/,-29%[10 µM]
COc1ccc(-n2c(=S)[nH]c3cc(C(=O)NCCCN4CCCC4=O)ccc3c2=O)cc1,0%,18µM*,-1%,-10%,-9%,17%
CN(CC(=O)N1CC(=O)N(CCc2ccccc2)C(=O)C1)S(=O)(=O)c1cccc2nsnc12,3%,?,6%,-5%,-1%,-8%
COc1ccc(NC(=O)Nc2sc(NS(=O)(=O)c3ccccc3)nc2C)cc1,?,8.9µM*,-3%,16%,/,-16%
O=C(/C=C(\c1ccccc1)n1cncn1)c1ccccc1,1%,?,1%,27%,-2%,/
CN1C(=O)/C(=C/c2ccc(O)c([N+](=O)[O-])c2)NC1=S,-14%,11µM*,3%,18%[9.22 µM],/,2%[10 µM]
Clc1ccc(Cl)c2sc(N3CCCC3)nc12,9%,10µM*,1%,-1%,?,-20%
CN(Cc1ccccc1)C(=O)COC(=O)c1ccc(Cl)cc1N,15%,?,?,-4%,/,-3%
O=C1C=CC(=O)c2c(O)c(Cl)c(Cl)c(O)c21,/,1.3µM*,5%,/,?,/
COc1ccccc1NS(=O)(=O)c1ccc(O)c(C(N)=O)c1,7%,?,?,0%,-16%,23%[10 µM]
Cc1nc2c(C)cccc2cc1C(=O)N/N=C/c1ccc(N(C)C)cc1,-18%,11µM*,-25%,3%,-18%,-68%
Cc1ccc(-c2nc(N)sc2CC(=O)OCC(=O)NCC2CCCO2)cc1 (stereo unspecified),18%,?,5%,1%,32µM*,/
C=CCOc1ccc(/C=N/O)cc1Cl,-8%,3%,-1%,-8%,-19%,8%[10 µM]
CCOc1ccc(N2CSC3=C(C#N)C(c4ccco4)CC(=O)N3C2)cc1 (stereo unspecified),?,4.5µM*,?,15%,10µM*,-8%
Cc1nn(-c2ccccc2)c(Cl)c1C(=O)N(C)c1nc(-c2ccc(F)cc2)cs1,-3%,14%,1%,-10%,-15%,-7%[10 µM]
CCOc1ccc(NC(=S)/C(=C(\[O-])c2ccc(C)c([N+](=O)[O-])c2)[n+]2ccccc2)cc1,-18%,11µM*,-7%,?,?,15%
Cc1ccc(N2C(=O)CS(=O)C(c3ccccc3)C2=O)cc1C (stereo unspecified),-3%,3.5µM*,2%,31%,/,-9%[10 µM]
